HCMV inh – inhibitors of human cytomegalovirus; HFF cells, HCMV-luciferase reporter, 72 h; active compounds read low; activity change, negative = inhibition, % at 57.5 µM; actives 4.5% (n = 410,000); AID 1259415; in the data active = activity change below about -60%; inconclusive = no clear call, values can overlap the other calls; inactive = above about -39%
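Inhibition of viral replication was scored as loss of reporter luminescence in HFFs infected with HCMV-luciferase (MOI 1 PFU/cell) for 72 h; compounds tested at 2 doses, normalized to buffer and Salinomycin controls.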
Vaccinia mCherry – inhibitors of vaccinia virus infection (mCherry reporter signal); Vaccinia virus mCherry reporter infection, fluorescence; Potency, µM (doses to about 36.5 µM), actives largely listed as inhibitors; actives 0.63% (n = 310,000); calls by dose curve; tested in A549 cells; note: nearly all actives have a fitted effect of over 35% in size
Marburg entry inh – blocks Marburg virus binding to or entry into cells | actives 1.8% (n = 300,000) | Potency, µM (doses to about 37.8 µM), actives largely listed as inhibitors | Marburg virus pseudotyped entry inhibition, cell reporter; calls by dose curve; tested in HEK293 cells
LASV entry inh – blocks Lassa virus binding to or entry into cells; AID 540256; actives 1.2% (n = 300,000); Potency, µM (titrated, usually from 37.9 µM), actives largely listed as inhibitors; Lassa virus pseudotype entry inhibition, cell reporter; calls by dose curve; tested in HEK293 cells; note: nearly all actives have a fitted effect of over 50% in size
VACV Venus inh – vaccinia inhibition (Venus reporter) | actives 0.46% (n = 330,000) | AID 720580 | Vaccinia virus Venus reporter expression, fluorescence | Potency, µM (highest dose often 36.5 µM), most hits filed as inhibitors; calls by dose curve; tested in A549 cells; note: nearly all actives have a fitted effect of over 30% in size
FMDV inh – antivirals against foot and mouth disease virus; AID 1159524; FMDV antiviral cell-based qHTS; actives 1.2% (n = 410,000); Potency, µM (doses to about 57.9 µM), actives largely listed as inhibitors; calls by dose curve; tested in HEK293T cells; note: read-out not given here; nearly all actives have a fitted effect of over 45% in size
A number is an active result; - = inactive; ? = inconclusive; . = not tested or not shown; + = active, no number; [ ] = remark or other dose. Compounds with a hit are over-represented: about 6.5% of the library has one in this group of screens.

SMILES	HCMV inh	Vaccinia mCherry	Marburg entry inh	LASV entry inh	VACV Venus inh	FMDV inh
CN(C)c1ccc(/C=[N+]2\C(=O)CC(=O)NC2=O)cc1	.	-	.	.	-	.
COc1cc(=O)n2c(c1C(=O)NCc1nonc1C)CCN(Cc1c[nH]c3ccccc13)CC2	.	-	.	.	-	-
COc1ccc(OC)c(NCc2cccn2-c2nnc(N3CCC(C)CC3)s2)c1	?	-	.	-	-	-
O=C(Nc1cccc(-c2nc3ccccc3o2)c1)c1cc([N+](=O)[O-])ccc1N1CCOCC1	-	-	-	-	-	-
CC1(C)OC(=O)C2=C(CC(CCc3ccccc3)OC2c2cccc(C(F)(F)F)c2)O1 (stereo unspecified)	-	.	.	.	.	.
C=CCSc1nc2c(C(=O)OCC)nnn2c2ccccc12	-	-	-	?	-	?
Nc1nc(-c2ccc3c(c2)CCO3)cs1	-	-	-	?	-	-
COc1cc(Cl)c(C)cc1NC(=O)c1ccccc1NC(=O)CN1CCN(c2ccccn2)CC1	-95.2	.	.	.	.	-
Cc1ccc(-c2nnc3ccc(SCC(=O)c4ccccc4)nn23)cc1	.	-	.	.	?	.
O=C(Nc1nc(-c2cc3ccccc3oc2=O)cs1)c1ccco1	-62.7	-	.	.	-	-
CCOC(=O)c1[nH]c2ccc(OC)cc2c1NC(=S)N1CCN(c2ccc(F)cc2)CC1	-	-	?	-	-	-
CCCCCCCc1cc2ccccc2c2c(C(=O)OC)c(C(=O)OC)c(C(=O)OC)n12	.	.	-	?	.	.
CCN1C(C(=O)c2ccccc2)=C(OC(=O)COc2ccc(OC)cc2)c2ccccc2S1(=O)=O	?	-	-	-	-	-
COC(=O)[C@@]1(Cc2ccc(OC)cc2)[C@H]2c3cc(C(=O)N4CCCC4)n(CCN4CCOCC4)c3C[C@H]2CN1C(=O)c1ccccc1	-	-	.	.	-	-
NNC(=O)c1cc2ccccc2cc1O	-74	-	?	-	-	6.3µM
CC(=O)Nc1ccc(NC(=O)COC(=O)/C(=C/c2ccccc2)n2nnnc2C)cc1	-	?	?	?	-	20µM
COc1ccc(C(=O)/C=C/c2ccc(O)cc2)cc1	-	-	.	.	-	-
CC(=O)N1CC(C)Sc2ccc(S(=O)(=O)NCCc3ccccc3)cc21 (stereo unspecified)	+	.	.	.	.	-
Cc1nnsc1C(=O)N/N=C/c1ccc2ccccc2c1O	-100	2.2µM	?	?	?	?
O=[N+]([O-])c1ccc(/C=N/NC(=S)Nc2ccc(Cl)cc2Cl)s1	-64	.	.	.	.	-
COC(=O)Cc1ccc(NC(=O)c2ccc(NC(=O)c3ccco3)cc2)cc1	-82.9	-	?	-	-	-
Cc1cccc(N2CCN(C(=O)c3cc4c(=O)n(C)c5ccccc5c4s3)CC2)c1C	-	?	-	-	-	-
COc1ccc(-c2nnc(SCC(=O)N(C)Cc3ccccc3)o2)cc1OC	-	-	-	-	-	-
CCOc1ccccc1-c1ccc(C(=O)NCc2ccccc2)o1	-	-	-	7.3µM	?	-
COc1ccc(OC)c2c(/C=C/c3ccc(N(C)C)cc3)ccnc12	.	-	.	.	-	.
SMILES	HCMV inh	Vaccinia mCherry	Marburg entry inh	LASV entry inh	VACV Venus inh	FMDV inh
Cc1ccc(S(=O)(=O)NC(=O)ON=Cc2ccc3c(c2)OCO3)cc1	-97.7	.	.	.	.	.
O=C1COCc2cc(-c3cccnc3)ccc2N1Cc1ccc2c(c1)OCO2	-	.	.	.	.	.
CCOc1cc(/C=N/Nc2cc(C)nc(-n3nc(C)cc3C)n2)ccc1O	-77.7	.	.	.	.	?
CC(C)(C)c1csc(NC(=O)CCS(=O)(=O)c2ccc(F)cc2)n1	-	7.08µM	.	.	7.94µM	?
COc1cc(CCCN2C(=S)NC[C@@H]2Cc2ccccc2)cc(OC)c1OC	-	-	.	.	-	-
Cc1ccc(C(=O)N/C(=C\c2ccc(-c3cccc([N+](=O)[O-])c3)o2)C(=O)NCCCN(C)C)cc1	-	?	?	?	?	-
CS(=O)(=O)c1ccc(C(=O)NCCN2C(=O)S/C(=C\c3cccnc3)C2=O)cc1[N+](=O)[O-]	-114	.	10µM	21µM	.	28µM
CC(C)(C)C(=O)N1CCN(c2ncnc3scc(-c4ccccc4)c23)CC1	-70	-	?	?	-	-
CCCCCCN(CCCCCC)c1ccc(/C=C/c2ccnc3ccccc23)cc1	.	-	.	.	-	.
CCOc1ccc(CNC(=O)c2cccc(NC(=O)N3CCSc4ncccc43)c2)cc1OC	?	-	.	?	-	14µM
Cc1cc2c(cc1C)N[C@]1(C[C@H]3CCCC(=O)N4CC[C@@H](C1)[C@@H]34)C(=Nc1ccccc1C)N2	.	-	.	.	-	.
COc1cc(Nc2ncc3c(n2)CCN(Cc2ccc(OC(C)C)c(OC)c2)C3)cc(OC)c1	-	-	.	-	-	-
NC(=O)c1ccc(NC(=O)CCc2nc3ccccc3s2)cc1	-	.	.	.	.	-
O=[N+]([O-])c1ccc(C(O)CN2CCOCC2)cc1 (stereo unspecified)	-	-	-	-	-	-
COc1ccc(OCCNC(=S)Nc2cccc3ccccc23)cc1	-83.8	.	-	-	.	-
O=C(NCC1Cc2cccc(-c3ccccn3)c2O1)c1cnn2cccnc12 (stereo unspecified)	.	-	.	.	-	-
Cc1nc([N+](=O)[O-])c(Br)n1CC(=O)c1cccc([N+](=O)[O-])c1	-	?	?	-	?	32µM
CCOc1ccccc1N(CC(=O)N1CCC(C)CC1)S(=O)(=O)c1ccc(C)cc1	-	-	?	-	-	-
CCOc1ccc(CN(C)C(=O)CCl)cc1	-	?	11µM	?	-	25µM
O=c1cnc2cnc(N3CCOCC3)nc2n1C[C@H]1CCCO1	.	.	.	.	.	-
Cc1[nH]c2ccccc2c1C(=O)CSc1nc2ccccc2c(=O)n1CCCN1CCOCC1	-73.9	.	11.2µM	-	-	?
COc1ccccc1NC(=O)C1=C(C)N(c2ccccc2)C(=S)NC1c1cccc(C(F)(F)F)c1 (stereo unspecified)	-96	.	?	?	.	-
C/C(=N\NC(=O)c1ccc(NS(=O)(=O)c2cccs2)cc1)c1cccs1	-82.8	-	-	-	-	-
FC(F)(F)c1cc(Cl)c2nc(-c3ccco3)c(Cc3ccccc3C(F)(F)F)n2c1	-66	-	.	.	-	?
COc1ccc(OC)c(C(=O)/C=C/c2cccnc2)c1	-100.0	?	?	?	-	?
SMILES	HCMV inh	Vaccinia mCherry	Marburg entry inh	LASV entry inh	VACV Venus inh	FMDV inh
NNC(=O)/C(=N/Nc1ccccc1)S(=O)(=O)c1ccc(Cl)cc1	-	?	?	16µM	-	-
COc1cc(C2Nc3ccccc3-c3nnc(SCc4ccc(C)cc4)nc3O2)cc(OC)c1O (stereo unspecified)	-	-	?	-	-	22µM
Cc1ccc2[nH]c(=O)c3cc(C(=O)NCCCN4CCC(C)CC4)sc3c2c1	-	-	?	.	-	-
CC(Sc1nc(NCc2ccccc2)nc(N(C)C)n1)C(=O)Nc1ccccc1 (stereo unspecified)	-105.1	.	-	?	.	-
CC(c1ccc(Cl)cc1)N(CCN(C)C)c1ccccn1 (stereo unspecified)	-	.	.	.	.	.
C[C@H](CO)N1C[C@H](C)[C@@H](CN(C)CC2CCCCC2)Oc2c(NC(=O)Cc3ccccc3)cccc2C1=O	-	?	.	.	10µM	-
Oc1cccc(Nc2cc(-c3ccccc3)ncn2)c1	-	-	-	-	-	-
CC(C)CNC(=S)NC1CC2CCC(C1)N2Cc1ccccc1 (stereo unspecified)	-	-	0.651µM	-	-	.
COc1ccccc1N1CCN(CCCNC(=O)c2nnc(Cc3c(F)cccc3Cl)o2)CC1	-	-	-	-	-	-
Cc1ccc(S(=O)(=O)C(CNC(=O)Cc2ccc(Cl)cc2)c2cccs2)cc1 (stereo unspecified)	-	-	.	?	-	-
